Data published in PubChem BioAssay AID1159580 (chemical genetic matrix, 2015).
The campaign covered roughly 5,500 compounds. About 2,000 (36%) were called active. Roughly 18% stayed inconclusive and do not appear here. Rule as the data show it: active = normalized growth mostly below about 0.91 (no sharp cut-off); inconclusive = no clear call, values can overlap the other calls; inactive = mostly above about 0.92. The list shows a part of the results.

Test: chemical genetic growth profiling, strain panel (AID 1159580);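 also: tested at 20 µM; growth read once vehicle control cultures reached saturation at 30 °C; 1 = growth at the plate median or of vehicle wells; lower values mean less growth of the strain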
Settings: growth OD

Measured: normalized growth

COc1c(Cl)ccc(Cl)c1C(=O)O
inactive: S. cerevisiae deletion strains, locus YJR043C, strain POL32, stronger effect = lower value 1.01 | S. cerevisiae deletion strains, locus YJR075W, strain HOC1, stronger effect = lower value 0.971 | S. cerevisiae deletion strains, locus YKL009W, strain mrt4, stronger effect = lower value 1.02 | S. cerevisiae deletion strains, locus YKL068W, stronger effect = lower value 1.01 | S. cerevisiae deletion strains, locus YKL085W, strain MDH1 (second series), stronger effect = lower value 1.01 | S. cerevisiae deletion strains, locus YKL085W, strain MDH1, stronger effect = lower value 1.01 | S. cerevisiae deletion strains, locus YKL160W, strain elf1, stronger effect = lower value 0.988 | S. cerevisiae deletion strains, locus YKL190W, strain CNB1, stronger effect = lower value 1.01 | S. cerevisiae deletion strains, locus YKR001C, strain vps1, stronger effect = lower value 1.02 | S. cerevisiae deletion strains, locus YKR026C, strain gcn3, stronger effect = lower value 0.984 | S. cerevisiae deletion strains, locus YKR091W, strain srl3, stronger effect = lower value 0.985 | S. cerevisiae deletion strains, locus YLL001W, strain dnm1, stronger effect = lower value 0.995 | S. cerevisiae deletion strains, locus YLL026W, stronger effect = lower value 0.979 | S. cerevisiae deletion strains, locus YLL041C, strain sdh2, stronger effect = lower value 0.994 | S. cerevisiae deletion strains, locus YLR027C, strain aat2, stronger effect = lower value 0.982 | S. cerevisiae deletion strains, locus YLR039C, strain RIC1, stronger effect = lower value 1.06 | S. cerevisiae deletion strains, locus YLR058C, strain SHM2, stronger effect = lower value 1.02 | S. cerevisiae deletion strains, locus YLR102C, strain apc9, stronger effect = lower value 1.01 | S. cerevisiae deletion strains, locus YLR221C, strain rsa3, stronger effect = lower value 0.983 | S. cerevisiae deletion strains, locus YLR258W, strain gsy2, stronger effect = lower value 0.986 | S. cerevisiae deletion strains, locus YLR262C, strain YPT6 (second series), stronger effect = lower value 0.997 | S. cerevisiae deletion strains, locus YLR262C, strain YPT6, stronger effect = lower value 1.07 | S. cerevisiae deletion strains, locus YLR268W, strain sec22, stronger effect = lower value 1.03 | S. cerevisiae deletion strains, locus YLR320W, strain mms22, stronger effect = lower value 0.974 | S. cerevisiae deletion strains, locus YLR330W, strain CHS5, stronger effect = lower value 1.01 | S. cerevisiae deletion strains, locus YLR342W, strain FKS1 (second series), stronger effect = lower value 1.05 | S. cerevisiae deletion strains, locus YLR342W, strain FKS1, stronger effect = lower value 0.979 | S. cerevisiae deletion strains, locus YLR357W, strain rsc2, stronger effect = lower value 0.992 | S. cerevisiae deletion strains, locus YLR370C, strain arc18, stronger effect = lower value 0.986 | S. cerevisiae deletion strains, locus YLR371W, strain rom2, stronger effect = lower value 1.01 | S. cerevisiae deletion strains, locus YLR384C, strain iki3, stronger effect = lower value 0.985 | S. cerevisiae deletion strains, locus YLR418C, strain cdc73, stronger effect = lower value 1.02 | S. cerevisiae deletion strains, locus YML016C, strain PPZ1, stronger effect = lower value 1.01 | S. cerevisiae deletion strains, locus YML032C, strain rad52, stronger effect = lower value 1.02 | S. cerevisiae deletion strains, locus YML120C, strain ndi1, stronger effect = lower value 0.97 | S. cerevisiae deletion strains, locus YML124C, strain tub3, stronger effect = lower value 1.01 | S. cerevisiae deletion strains, locus YMR058W, strain fet3, stronger effect = lower value 0.979 | S. cerevisiae deletion strains, locus YMR078C, strain ctf18, stronger effect = lower value 1.02 | S. cerevisiae deletion strains, locus YMR125W, strain sto1, stronger effect = lower value 0.951 | S. cerevisiae deletion strains, locus YMR129W, stronger effect = lower value 0.987 | S. cerevisiae deletion strains, locus YMR205C, strain PFK2, stronger effect = lower value 0.975 | S. cerevisiae deletion strains, locus YMR223W, strain ubp8, stronger effect = lower value 1.01 | S. cerevisiae deletion strains, locus YMR231W, strain pep5, stronger effect = lower value 0.984 | S. cerevisiae deletion strains, locus YMR263W, strain SAP30, stronger effect = lower value 1.01 | S. cerevisiae deletion strains, locus YMR307W, strain GAS1, stronger effect = lower value 1.06 | S. cerevisiae deletion strains, locus YNL067W, strain RPL9B, stronger effect = lower value 1.01 | S. cerevisiae deletion strains, locus YNL071W, strain lat1, stronger effect = lower value 0.992 | S. cerevisiae deletion strains, locus YNL128W, strain TEP1, stronger effect = lower value 1 | S. cerevisiae deletion strains, locus YNL153C, strain GIM3, stronger effect = lower value 1.01 | S. cerevisiae deletion strains, locus YNL209W, strain ssb2, stronger effect = lower value 0.988 | S. cerevisiae deletion strains, locus YNL233W, strain BNI4, stronger effect = lower value 1.01 | S. cerevisiae deletion strains, locus YNL248C, strain rpa49, stronger effect = lower value 0.982 | S. cerevisiae deletion strains, locus YNL250W, strain rad50, stronger effect = lower value 1 | S. cerevisiae deletion strains, locus YNL271C, strain bni1, stronger effect = lower value 1.01 | S. cerevisiae deletion strains, locus YNL298W, strain CLA4, stronger effect = lower value 1.02 | S. cerevisiae deletion strains, locus YNL307C, strain MCK1, stronger effect = lower value 1.03 | S. cerevisiae deletion strains, locus YNL322C, strain KRE1 (second series), stronger effect = lower value 0.983 | S. cerevisiae deletion strains, locus YNL322C, strain KRE1, stronger effect = lower value 1.01 | S. cerevisiae deletion strains, locus YNR049C, strain mso1, stronger effect = lower value 0.977 | S. cerevisiae deletion strains, locus YNR052C, strain pop2, stronger effect = lower value 1.01 | S. cerevisiae deletion strains, locus YOL006C, strain TOP1, stronger effect = lower value 1.05 | S. cerevisiae deletion strains, locus YOL012C, strain htz1 0.945 | S. cerevisiae deletion strains, locus YOL147C, strain pex11, stronger effect = lower value 1.01 | S. cerevisiae deletion strains, locus YOR001W, strain rrp6, stronger effect = lower value 0.991 | S. cerevisiae deletion strains, locus YOR061W, strain CKA2, stronger effect = lower value 1.01 | S. cerevisiae deletion strains, locus YOR069W, strain VPS5, stronger effect = lower value 1 | S. cerevisiae deletion strains, locus YOR070C, strain gyp1, stronger effect = lower value 0.988 | S. cerevisiae deletion strains, locus YOR080W, strain dia2, stronger effect = lower value 0.969 | S. cerevisiae deletion strains, locus YOR083W, strain WHI5, stronger effect = lower value 0.988 | S. cerevisiae deletion strains, locus YOR106W, strain vam3, stronger effect = lower value 0.995 | S. cerevisiae deletion strains, locus YOR136W, strain idh2, stronger effect = lower value 1.01 | S. cerevisiae deletion strains, locus YOR144C, strain elg1, stronger effect = lower value 1.01 | S. cerevisiae deletion strains, locus YOR184W, strain ser1, stronger effect = lower value 1.02 | S. cerevisiae deletion strains, locus YOR265W, strain rbl2, stronger effect = lower value 0.976 | S. cerevisiae deletion strains, locus YOR270C, strain vph1, stronger effect = lower value 0.993 | S. cerevisiae deletion strains, locus YOR290C, strain snf2, stronger effect = lower value 0.997 | S. cerevisiae deletion strains, locus YOR316C, strain cot1, stronger effect = lower value 1.01 | S. cerevisiae deletion strains, locus YPL051W, strain arl3, stronger effect = lower value 0.995 | S. cerevisiae deletion strains, locus YPL055C, strain LGE1, stronger effect = lower value 1.02 | S. cerevisiae deletion strains, locus YPL078C, strain atp4, stronger effect = lower value 0.982 | S. cerevisiae deletion strains, locus YPL106C, strain sse1, stronger effect = lower value 0.979 | S. cerevisiae deletion strains, locus YPL240C, strain hsp82, stronger effect = lower value 0.997 | S. cerevisiae deletion strains, locus YPL241C, strain CIN2, stronger effect = lower value 1.01 | S. cerevisiae deletion strains, locus YPR119W, strain clb2, stronger effect = lower value 1.01 | S. cerevisiae deletion strains, locus YPR141C, strain kar3, stronger effect = lower value 1.02 | S. cerevisiae deletion strains, locus YPR163C, strain tif3, stronger effect = lower value 1.01 | S. cerevisiae deletion strains, locus YPR167C, strain met16, stronger effect = lower value 1.01 | S. cerevisiae deletion strains, strain wtn01, stronger effect = lower value 1.01 | S. cerevisiae strains, strain wild type, stronger effect = lower value 1.01
